From PubChem BioAssay

Biological target: Mitogen-activated protein kinase 7 (Homo sapiens) (UniProt Q13164)
Test: Gal4-ERK5 driven luciferase induction – cell-based, HTS, primary screen (AID 1508626);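 further: luciferase driven by Gal4-ERK5 fusion binding five Gal4 sites before minimal TATA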
Settings: HeLa Gal4-ERK5 transactivation, 18 h, at 5 µM, stronger effect = higher value;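 active means luciferase signal above three times the same-plate solvent-only control wells; inactive means the rest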

Chain of Mitogen-activated protein kinase 7 (Homo sapiens) (Q13164 whole entry, looked up, the tested form may be a part): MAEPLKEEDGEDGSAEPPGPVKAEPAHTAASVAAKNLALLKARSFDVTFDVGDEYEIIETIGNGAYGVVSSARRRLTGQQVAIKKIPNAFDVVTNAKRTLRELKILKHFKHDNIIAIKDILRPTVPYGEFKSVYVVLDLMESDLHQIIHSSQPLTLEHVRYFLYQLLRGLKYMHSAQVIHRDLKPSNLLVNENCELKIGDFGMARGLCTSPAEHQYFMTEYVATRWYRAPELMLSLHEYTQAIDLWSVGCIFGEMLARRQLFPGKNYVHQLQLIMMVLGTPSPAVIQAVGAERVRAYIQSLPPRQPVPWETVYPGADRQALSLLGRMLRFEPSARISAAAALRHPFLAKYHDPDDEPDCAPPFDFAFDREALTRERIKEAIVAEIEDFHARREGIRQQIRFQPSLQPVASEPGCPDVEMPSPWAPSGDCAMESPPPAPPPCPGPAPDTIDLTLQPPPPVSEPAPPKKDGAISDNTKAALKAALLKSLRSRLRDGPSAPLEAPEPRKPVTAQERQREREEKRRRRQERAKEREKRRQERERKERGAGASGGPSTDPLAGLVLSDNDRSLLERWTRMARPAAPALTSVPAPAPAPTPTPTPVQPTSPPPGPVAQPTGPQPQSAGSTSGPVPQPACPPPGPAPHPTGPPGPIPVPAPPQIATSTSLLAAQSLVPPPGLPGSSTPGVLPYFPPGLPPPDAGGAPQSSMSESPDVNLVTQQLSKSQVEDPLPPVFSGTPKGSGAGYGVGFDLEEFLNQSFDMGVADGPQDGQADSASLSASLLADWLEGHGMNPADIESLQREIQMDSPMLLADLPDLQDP

Luciferase signal, inactive:
COc1ccc(CN(CCN(C)C)c2ccccn2)cc1 88 AU
O=C(O)c1ccccc1Nc1cccc(C(F)(F)F)c1 56 AU
C[n+]1cc2c3c(ccc2c2ccc4cc5c(cc4c21)OCO5)OCO3 84 AU
C=CCc1ccccc1OCC(O)CNC(C)C (centres undefined) 60 AU
CC(=O)Nc1ccc(O)cc1 40 AU
CN(C)CCCN1c2ccccc2Sc2ccc(C(F)(F)F)cc21 64 AU
CN(C)CCC=C1c2ccccc2C=Cc2ccccc21 52 AU
COc1ccccc1OCC(O)CO (centres undefined) 160 AU
Cc1[nH]c(C)c(Cl)c(=O)c1Cl 48 AU
Nc1ccc(C(=O)O)c(O)c1 44 AU
CCN(CC)C(=O)N1CCN(C)CC1 60 AU
O=C(O)c1cn(-c2ccc(F)cc2)c2cc(N3CCNCC3)c(F)cc2c1=O 72 AU
CN(C)[C@@H]1C(=O)C(C(N)=O)=C(O)[C@@]2(O)C(=O)C3=C(O)c4c(O)ccc(Cl)c4[C@@H](O)[C@H]3C[C@@H]12 36 AU
CCN(CC)C(C)CN1c2ccccc2Sc2ccccc21 (centres undefined) 36 AU
CCN(CC)CCOCCOC(=O)C1(c2ccccc2)CCCC1 36 AU
COc1ccc(CCN2CCC(Nc3nc4ccccc4n3Cc3ccc(F)cc3)CC2)cc1 84 AU
C[C@]12CCC(=O)C=C1C=C[C@@H]1[C@@H]2CC[C@@]2(C)[C@H]1CC[C@@]21CCC(=O)O1 40 AU
COc1cccc2c1C(=O)c1c(O)c3c(c(O)c1C2=O)C[C@@](O)(C(=O)CO)C[C@@H]3O[C@H]1C[C@H](N)[C@H](O)[C@H](C)O1 32 AU
O=C(N[C@H](CO)[C@H](O)c1ccc([N+](=O)[O-])cc1)C(Cl)Cl 88 AU
C/C=C/c1ccc(OC)cc1 76 AU
CNC[C@H](O)c1ccc(O)c(O)c1 24 AU
CO[C@@]12[C@H](COC(N)=O)C3=C(C(=O)C(C)=C(N)C3=O)N1C[C@@H]1N[C@@H]12 44 AU
Cc1nnc(SCC2=C(C(=O)O)N3C(=O)[C@@H](NC(=O)Cn4cnnn4)[C@H]3SC2)s1 28 AU
CN(C)CCC(c1ccccc1)c1ccccn1 (centres undefined) 44 AU
COC(=O)[C@@H]1[C@H]2C[C@H]3c4[nH]c5ccccc5c4CCN3C[C@@H]2CC[C@@H]1O 44 AU
Cc1ccc(C(=O)Nc2ccc(S(=O)(=O)O)c3cc(S(=O)(=O)O)cc(S(=O)(=O)O)c23)cc1NC(=O)c1cccc(NC(=O)Nc2cccc(C(=O)Nc3cc(C(=O)Nc4ccc(S(=O)(=O)O)c5cc(S(=O)(=O)O)cc(S(=O)(=O)O)c45)ccc3C)c2)c1 48 AU
N[C@@H](Cc1ccc(O)c(O)c1)C(=O)O 72 AU
C[C@]12CC[C@@H]3c4ccc(O)cc4CC[C@H]3[C@@H]1C[C@@H](O)[C@@H]2O 64 AU
O=C1NCC2(CCN(CCc3ccccc3)CC2)O1 52 AU
O=C(O)CN1C(=O)c2cccc3cccc(c23)C1=O 44 AU
COc1ccnc(CS(=O)c2nc3ccc(OC(F)F)cc3[nH]2)c1OC (centres undefined) 56 AU
C=CC(N)CCC(=O)O (centres undefined) 92 AU
CC(=O)Oc1ccc(C(c2ccc(OC(C)=O)cc2)c2ccccn2)cc1 44 AU
CCN(CC)CCNC(=O)c1cc(S(C)(=O)=O)ccc1OC 80 AU
CC(C)(Oc1ccc(CCNC(=O)c2ccc(Cl)cc2)cc1)C(=O)O 40 AU
CCCCNc1ccc(C(=O)OCCN(C)C)cc1 76 AU
NC(N)=N/N=C/c1c(Cl)cccc1Cl 52 AU
O=C(Nc1ccc([N+](=O)[O-])cc1Cl)c1cc(Cl)ccc1O 24 AU
O=C1C(=O)c2ccccc2C(O)=C1C1CCC(c2ccc(Cl)cc2)CC1 (centres undefined) 56 AU
